# Ba CapD inh – Bacillus anthracis CapD inhibitors, primary screen, biochemical, fluorescence intensity; CapD gamma-glutamyltranspeptidase (Bacillus anthracis Ames Ancestor); purified CapD enzyme, fluorescence intensity read-out; stronger effect = lower value; z-score (no concentration beside the values); 0.23% of 140,000 active; AID 492967, 2010; in the data active = z-score mostly below about -2.9, no sharp cut-off; inactive = mostly above about -1.9
# The depositor's hits bear a star. The full list was thinned out, with hits kept by preference.
SMILES,Ba CapD inh
CN(CCO)c1cc(N2CCCCCC2)c2nonc2c1[N+](=O)[O-],-2.74
COCCNC(=S)c1ccc(N(C)C)cc1,-4.89*
C/C(=C\C(=O)c1ccc(C)o1)Nc1ccc(F)c(C)c1,-2.42
CCOc1cc2c(cc1OCC)C1C(C(=O)N3CCCC3)c3ccccc3C(=O)N1CC2 (stereo not drawn),0.445
N=C1/C(=C/c2ccco2)C(=O)N=C2SC=C(c3ccccc3)N12,-0.135
CC(C(=O)Nc1ccccc1)C(=O)Nc1ccccc1,-0.065
CCCC(CCC)C(=O)Nc1ccccc1,0.705
COC(=O)c1ccc(Br)o1,0.405
O=C(O)c1cccc(-c2ccc(/C=C3/SC(=O)N(c4ccccc4)C3=O)o2)c1,18.1
COc1cc(C(=O)N2CCC(Nc3cccc(S(=O)(=O)C(F)(F)F)c3)CC2)cc(OC)c1OC,-0.025
O=C(COc1ccccc1)Nc1ccc(-c2cn3cccnc3n2)cc1,97.7
CCN(C(=O)Cn1c(=O)oc2cc(S(=O)(=O)N3CCCCCC3)ccc21)c1ccccc1,-0.38
CCOC(=O)C1=C(C)N=c2s/c(=C/c3cc(OC)c(O)cc3Br)c(=O)n2C1c1ccccc1 (stereo not drawn),-0.135
CC1=NN(c2cccc(S(N)(=O)=O)c2)C(=O)C1,-0.935
O=C(O)CCN1C(=O)/C(=C/c2ccco2)SC1=S,-6.08*
O=C(Oc1ccc(-c2nccc(-c3cccs3)n2)cc1)c1cccs1,0.355
COC(CNC(=O)c1ccc(/C=C2/Sc3ccccc3N(Cc3cccc(C)c3)C2=O)cc1)OC,0.07
O=C(/C=C/c1ccco1)C1CC1,-3.09
CC(=O)Oc1ccc(N(C(C)=O)S(=O)(=O)c2ccc3ccccc3c2)cc1,-0.08
N#C/C(=N\O)C(=O)c1ccco1,-4.63*
CSC1=NC(=Nc2cccc(C(F)(F)F)c2)C2(CCCCC2)N1c1cccc(C(F)(F)F)c1,-0.14
C=CCN1C(=O)c2[nH]nc(-c3ccccc3O)c2C1c1ccc(O)cc1 (stereo not drawn),0.02
S=C(NCc1ccccc1)N/N=C/c1ccco1,-1.71
CCO/C=C1\SC(=S)N(/N=C/c2cccc(Cl)c2)C1=O,-4.42*
O=C(O)CN1C(=O)/C(=C\c2cc([N+](=O)[O-])cc(Br)c2O)SC1=S,-7.91*
SMILES,Ba CapD inh
CCOc1cc(C(=O)Nc2ccc3nc(N4CCN(CC)CC4)cc(C)c3c2)cc(OCC)c1OCC,4.06
O=C(CCN(Cc1ccco1)S(=O)(=O)c1ccc(Cl)cc1)Nc1ccccc1,-0.395
CCCCN(CC)C(=O)Cn1c(=O)c2ccccc2n(CC)c1=O,5.52
O=C1CCCC2=C1C(c1cccc(O)c1)C1=C(CCCC1=O)O2,-0.22
COC(=O)C(=C/C=C/c1ccccc1)C(=O)OC,-4.48*
S=C(NCc1ccncc1)Nc1ccccc1Cl,-0.165
CCOc1ccccc1-c1noc(-c2cccc(OC)c2)n1,-0.05
N#CC(C#N)=Cc1ccc(O)c(Cl)c1,-5.42*
CCc1ccc(N(C)S(=O)(=O)c2ccc3[nH]cc(C(=O)N4CCCCCC4)c(=O)c3c2)cc1,-0.01
O=c1oc2ccc(Br)cc2cc1-c1ccc([N+](=O)[O-])cc1,-0.095
CCCCCCCCCCCCCCCCCCCCCC(=O)OCC1OC2OC(C)(C)OC2C2OC(C)(C)OC12 (stereo not drawn),-0.14
CS(=O)(=O)C1=NN2C(=N)/C(=C\c3ccco3)C(=O)N=C2S1,0.885
Cc1nc(N2CCN(c3ccccn3)CC2)c2c(C)c(C(=O)Nc3cccc([N+](=O)[O-])c3)sc2n1,-0.67
CC1(C)N([O-])c2ccccc2[N+]1=O,-0.275
O=C(O)CCC(=O)N1CCc2cc(S(=O)(=O)NCc3ccccc3)ccc21,-1.62
COc1ccc(N2C(=O)/C(=C\c3ccc(Br)cc3)C(=O)NC2=S)cc1,-1.71
CCOC(=O)c1ccc(NC(=O)C2CC(=O)N(C)C(=Nc3ccc(C)c(Cl)c3)S2)cc1 (stereo not drawn),0.095
NC(=O)c1cc2cc(Br)ccc2oc1=Nc1ccc(C(=O)c2ccccc2)cc1,0.285
CC(C)(C)C1(C)OC(=O)C(=Cc2ccc(Br)o2)C(=O)O1 (stereo not drawn),-5.07*
CC1(C)Cc2c(c(=O)n(-c3ccccc3)c3ncnc(N)c23)CO1,-1.29
CCOC(=O)c1ccc(NC(=O)C2CC(=O)N(Cc3ccc(OC)cc3)C(=Nc3ccccc3)S2)cc1 (stereo not drawn),0.705
CN(C)c1cc(C(=O)N2CCN(C(=O)c3cccc(C(F)(F)F)c3)CC2)nc(N(C)C)n1,0.57
O=C(NCc1ccco1)NCC(F)(F)F,-0.39
Cc1ccc([N+](=O)[O-])c(COC(=O)NC(Cc2c[nH]c3ccccc23)C(=O)OC(C)(C)C)c1 (stereo not drawn),-0.86
N=C1S/C(=C/c2ccc(-c3cccc(C(=O)O)c3)o2)C(=O)N1c1nonc1N,-6.1*
SMILES,Ba CapD inh
O/N=C1/CCCc2occc21,-0.35
N#Cc1ccc2c(c1)nc1c3ccc(C(=O)O)c4c(C(=O)O)ccc(c(=O)n21)c43,-1.09
S=C1NCc2ccsc2S1,-0.015
CN(C)/C=C1\Cc2ccccc2C1=O,6.44
COc1cc(/C=C2/SC(=S)N(NC(C)=O)C2=O)ccc1O,-4.8*
Cc1ccc(NC(=O)c2sc(=S)n3c2[nH]c(=O)c2ccccc23)c(C)c1,-1.34
CCc1cc2c(=O)c(-c3ccc4c(c3)OCO4)c(C(F)(F)F)oc2c(CN(C)C)c1O,-4*
Cc1cccc(CN2C(=O)/C(=C\c3ccc(C(=O)NCc4cccnc4)cc3)Sc3ccccc32)c1,11.9
